Assay outcomes deposited in PubChem by National Center for Advancing Translational Sciences (NCATS).
HT1080-NT tox – qHTS for induction of synthetic lethality in tumor cells producing 2HG: qHTS for the HT-1080-NT fibrosarcoma cell line. HT-1080-NT fibrosarcoma viability, CellTiter-Glo ATP luminescence, 48 h. Potency, µM (top dose mostly 46.1 µM), for inactives: at the highest dose activity, negative = less viability, most hits filed as cytotoxic. 360,000 compounds, 1.6% hits. AID 686970, 2013;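 also: NT is the 2HG producing partner of a matched IDH1 knockdown line; 0% = DMSO-treated cells and -100% = media-only wells without cells; nearly all actives have a fitted effect of over 55% in size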
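Read-out is CellTiter-Glo luminescence after 10 minutes at room temperature, following 48 hours' compound treatment of HT-1080-NT cells (750 cells/well, RPMI, 5% FBS, 37 degrees C).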
KB-3-1 cytotox – qHTS assay for MDR1-selective chemotherapeutics: Primary screen using the parental adenocarcinoma cell KB-3-1; Potency, µM (top dose mostly 46.1 µM), actives largely listed as cytotoxic; 400,000 compounds, 1.4% hits; KB-3-1 viability, CellTiter-Glo ATP luminescence, 72 h; also: % is scaled to controls: 0 for no effect and ±100 for the full control effect; nearly all actives have a fitted effect of over 60% in size
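Here the drug-naive KB-3-1 line serves as comparator for MDR sub-line selectivity; cells received compound titrations, 72 h at 37 °C, then CellTiter-Glo readout.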
SW480 rerep – A quantitative high throughput screen for small molecules that induce DNA re-replication in SW480 colon adenocarcinoma cells | SW480 DNA re-replication, Hoechst DNA content imaging, 48 h | Potency, µM (titrated, usually from 46.1 µM), without a hit: at the top dose re-replication activation, most hits filed as activators | 340,000 compounds, 1.8% hits; also: % of control where 0% means no effect; nearly all actives have a fitted effect of over 55% in size
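Compounds, transferred as 23 nL by pin tool, were incubated with cells for 48 hr; DNA content per nucleus was then quantified by Hoechst staining and fluorescence plate imaging.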
MCF10A rereplic – A quantitative high throughput screen for small molecules that induce DNA re-replication in MCF 10a normal breast cells. 350,000 compounds, 2.9% hits. MCF 10A DNA re-replication, Hoechst nuclear intensity, 48 h. Potency, µM (highest dose often 46.1 µM), inactives show at the top dose activity, positive = re-replication, hits mostly activators; also: % of control where 0% means no effect; nearly all actives have a fitted effect of over 50% in size
HT1080 IDH1KD tx – qHTS for induction of synthetic lethality in tumor cells producing 2HG: qHTS for the HT-1080-IDH1KD cell line; HT-1080 IDH1 knockdown viability, ATP luminescence, 48 h; AID 686971, 2013; 360,000 compounds, 2% hits; Potency, µM (top dose mostly 46.1 µM), inactives show at the highest dose activity, negative = toxicity, usual class: cytotoxic;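 also: 0% = DMSO wells and -100% = cell-free medium wells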
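Knockdown cells (IDH1KD HT-1080) received compounds 2 h after plating at 750 cells/well and were kept 48 h at 37 °C in 5% FBS RPMI. A CellTiter-Glo luminescence read gave % activity for curve fitting.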
KB-V1 MDR tox – qHTS assay for MDR1-selective chemotherapeutics: Primary screen using the drug-selected MDR subline cells KB-V1; KB-V1 MDR cells viability, CellTiter-Glo, 72 h; Potency, µM (top dose mostly 46.1 µM), hits mostly cytotoxic; 400,000 compounds, 3.4% hits; also: % is scaled to controls: 0 for no effect and ±100 for the full control effect; nearly all actives have a fitted effect of over 60% in size
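Compound-treated KB-V1 multidrug-resistant cells, 72 h, 37 degrees C; viability by CellTiter-Glo. Fitted qHTS curves give the values.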
Numbers without * were called inactive; ! = not active in a repeat. Shown are actives, neighbours in structure and some others; about 7.9% of the full set was active somewhere. Calls follow the shape of the dose curve; as a rule, active = well fitted curve in the direction sought with a large enough effect; inconclusive = small, poorly fitted or top-dose-only effect, or another doubt; inactive = no such curve, though single readings can be large; an effect the other way counts as inactive or inconclusive. Potency is read from the fitted curve at half-maximal effect.

For O=c1[nH]c(=O)n(C2C[C@H](O)[C@@H](CO)O2)cc1C(F)(F)F (some centres not stated) the results were HT1080-NT tox inconclusive, KB-3-1 cytotox inactive, SW480 rerep 15%, MCF10A rereplic inconclusive, HT1080 IDH1KD tx 4.1µM* and KB-V1 MDR tox inactive.
Screening CCc1ccc(-c2nc(CN3CCC(C(=O)NCCN(CC)c4ccccc4)CC3)c(C)o2)cc1 returned HT1080-NT tox 3%, KB-3-1 cytotox inactive, SW480 rerep inconclusive, MCF10A rereplic inconclusive, HT1080 IDH1KD tx 6% and KB-V1 MDR tox 4.6µM*.
Screening Cc1c(C(=O)N(C)C)sc2c1c(=O)n(-c1ccccc1C(F)(F)F)c(=O)n2Cc1ccccc1C#N returned KB-3-1 cytotox inactive and KB-V1 MDR tox inactive.
`Cc1cc(NC(=O)c2c(-c3ccccc3Cl)noc2C)no1` gave HT1080-NT tox -8%, KB-3-1 cytotox inactive, SW480 rerep -5%, MCF10A rereplic 4%, HT1080 IDH1KD tx -6% and KB-V1 MDR tox 13µM*.
Screening O=C(N/N=C/c1ccc(O)cc1O)c1ccc(NC(=O)C2CCCCC2)cc1 returned HT1080-NT tox inconclusive, KB-3-1 cytotox inconclusive, SW480 rerep 16µM*, MCF10A rereplic inconclusive, HT1080 IDH1KD tx 9.2µM* and KB-V1 MDR tox inactive.
Screening Cc1ccc2[nH]c3c(N4CCOCC4)ncnc3c2c1 returned HT1080-NT tox -29%, KB-3-1 cytotox inactive, SW480 rerep -6%, MCF10A rereplic 10%, HT1080 IDH1KD tx inconclusive and KB-V1 MDR tox inactive.
For OC(CN1CCOCC1)CN(c1ccccc1)c1ccccc1 (configuration not stated) the results were HT1080-NT tox 4%, KB-3-1 cytotox inactive, SW480 rerep -7%, MCF10A rereplic 16%, HT1080 IDH1KD tx 2% and KB-V1 MDR tox 15µM*.
For Clc1ccccc1C1Nc2cccc3cccc(c23)N1 the results were HT1080-NT tox -3%, KB-3-1 cytotox inactive, SW480 rerep -12%, MCF10A rereplic 18%, HT1080 IDH1KD tx -2% and KB-V1 MDR tox inactive.
For COc1ccc(C(=O)N/N=C/C(Br)=C/c2ccccc2)cc1 the results were HT1080-NT tox -11%, KB-3-1 cytotox inactive, SW480 rerep inconclusive, MCF10A rereplic inconclusive, HT1080 IDH1KD tx -13% and KB-V1 MDR tox inconclusive.
Cc1cc(C)cc(NS(=O)(=O)c2ccc3c(c2)c(=O)n(C)c(=O)n3C)c1 was read as HT1080-NT tox 6.3µM*, KB-3-1 cytotox 8.2µM*, SW480 rerep -6%, MCF10A rereplic -3%, HT1080 IDH1KD tx 3.2µM* and KB-V1 MDR tox inconclusive.
Cc1ccc(C(=O)N/N=C\c2ccc(OC(=O)c3cccc(F)c3)cc2)cn1 was read as HT1080-NT tox 3%, KB-3-1 cytotox inactive, SW480 rerep -9%, MCF10A rereplic -21%, HT1080 IDH1KD tx 9% and KB-V1 MDR tox inactive.
`CCOC(=O)c1ccc(NC(=O)C(CC)Sc2nc3ccncc3[nH]2)cc1` (configuration not stated) gave KB-3-1 cytotox inactive and KB-V1 MDR tox inactive.
COc1ccc(CN2CCOCC2)cc1OC was read as HT1080-NT tox 20%, KB-3-1 cytotox inactive, SW480 rerep -2%, MCF10A rereplic 1%, HT1080 IDH1KD tx 12% and KB-V1 MDR tox inactive.
Screening COCCn1c(C)cc(C(=O)CSc2nc(C)nc3sc4c(c23)CCC4)c1C returned HT1080-NT tox -6%, KB-3-1 cytotox inconclusive, SW480 rerep 7%, MCF10A rereplic inconclusive, HT1080 IDH1KD tx -27% and KB-V1 MDR tox 2.6µM*.
